Where “and” joins values, the source holds several entries; their conditions need not be identical. Equal entries are not always repeated. Calls of active or inactive are those of the source. Where a call stands in place of a potency, no number is given. Unless noted, calls follow the shape of the dose curve; as a rule, active = well fitted curve in the direction sought with a large enough effect in the repeat runs; inconclusive = weak or mixed curves; inactive = no such curve, though single readings can be large; an effect the other way counts as inactive or inconclusive.
How the values were obtained:
[1] = qHTS assay to identify small molecule antagonists of the thyroid receptor (TR) signaling pathway (AID 743065); also: nearly all actives have a fitted effect of over 55% in size; also: potency is read from the fitted curve at half-maximal effect
How it was run: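 GH3.TRE-Luc rat pituitary cells carrying two TR response elements driving luciferase were plated for 4 h, given compound plus 1 nM T3 (final), and incubated 23.5 h at 37 C. ONE-Glo luminescence measured reporter inhibition; CellTiter-Fluor fluorescence tracked cytotoxicity.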

[2] = system: thyroid hormone receptor (rat, GH3 cells); test: qHTS assay to identify small molecule agonists of the thyroid receptor (TR) signaling pathway (AID 743066; calls by dose curve)
[3] = target: Estrogen receptor (Homo sapiens) (UniProt P03372); test: qHTS assay to identify small molecule antagonists of the estrogen receptor alpha (ER-alpha) signaling pathway (AID 743069; active = well fitted curve in the direction sought with a large enough effect in the signal ratio in the repeat runs, not every such curve was filed as active; inconclusive = weak or mixed curves, or effect the other way; inactive = no such curve, though single readings can be large or run the other way; the % refers to the signal ratio)
Estrogen receptor (Homo sapiens), sequence (P03372 whole entry, looked up): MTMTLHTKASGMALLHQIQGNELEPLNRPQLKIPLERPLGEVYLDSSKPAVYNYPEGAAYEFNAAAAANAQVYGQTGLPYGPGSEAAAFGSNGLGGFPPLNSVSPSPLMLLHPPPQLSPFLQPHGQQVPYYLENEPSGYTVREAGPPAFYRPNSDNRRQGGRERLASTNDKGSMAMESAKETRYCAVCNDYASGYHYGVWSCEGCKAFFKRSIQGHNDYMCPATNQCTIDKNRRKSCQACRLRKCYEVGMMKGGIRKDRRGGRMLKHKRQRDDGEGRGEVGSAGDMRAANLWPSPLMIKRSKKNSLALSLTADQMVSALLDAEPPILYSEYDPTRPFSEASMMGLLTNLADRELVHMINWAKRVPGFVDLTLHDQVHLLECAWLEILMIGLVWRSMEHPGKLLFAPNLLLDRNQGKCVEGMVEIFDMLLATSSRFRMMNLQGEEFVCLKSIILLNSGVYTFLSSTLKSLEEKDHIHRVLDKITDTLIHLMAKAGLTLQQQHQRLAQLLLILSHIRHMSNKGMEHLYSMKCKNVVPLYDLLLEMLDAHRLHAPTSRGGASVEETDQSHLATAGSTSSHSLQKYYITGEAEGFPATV
How it was run: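 HEK293 cells stably carrying an ER-alpha-UAS-bla beta-lactamase reporter were pre-cultured overnight in 2% charcoal-stripped FBS medium. Test compounds in DMSO were added together with 17beta-estradiol for 18 hr at 37C. Read-out was fluorescence after 2 hr with LiveBLAzer B/G FRET substrate at room temperature.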

[4] = qHTS assay to identify small molecule antagonists of the estrogen receptor alpha (ER-alpha) signaling pathway - cell viability counter screen (AID 743074; calls by dose curve; also: nearly all actives have a fitted effect of over 45% in size)
[5] = target: Estrogen receptor (Homo sapiens) (UniProt P03372); test: qHTS assay to identify small molecule agonists of the estrogen receptor alpha (ER-alpha) signaling pathway (AID 743075; calls by dose curve; also: potency is read from the fitted curve at half-maximal effect)
[6] = target: Estrogen receptor (Homo sapiens) (UniProt P03372); test: qHTS assay to identify small molecule agonists of the estrogen receptor alpha (ER-alpha) signaling pathway using the BG1 cell line (AID 743079); conditions: BG1Luc4E2 cells, ERE-luciferase agonist, 22 h; activation: at 70.3 µM (top of the series); also: nearly all actives have a fitted effect of over 20% in size; also: potency is read from the fitted curve at half-maximal effect
[7] = qHTS assay to identify small molecule antagonists of the estrogen receptor alpha (ER-alpha) signaling pathway using the BG1 cell line (AID 743080; calls by dose curve;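 also: BG1 cells stimulated with 17beta-estradiol alongside compound; nearly all actives have a fitted effect of over 25% in size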; also: potency is read from the fitted curve at half-maximal effect)
How it was run: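 Seeding, 24 h rest, compound transfer from DMSO, 17beta-estradiol addition, 21.5 h incubation, CellTiter-Fluor (30 min, 37 C), then ONE-Glo (30 min, room temperature): this sequence was run on BG1-Luc-4E2 reporter cells.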

[8] = qHTS assay to identify small molecule antagonists of the estrogen receptor alpha (ER-alpha) signaling pathway using the BG1 cell line - cell viability counter screen (AID 743081);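 also: compound given together with 17beta-estradiol as the ER stimulus; nearly all actives have a fitted effect of over 45% in size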
[9] = target: Aromatase (Homo sapiens) (UniProt P11511); test: qHTS assay to identify aromatase inhibitors (AID 743083); also: nearly all actives have a fitted effect of over 55% in size
Aromatase (Homo sapiens), sequence (P11511 whole entry, looked up): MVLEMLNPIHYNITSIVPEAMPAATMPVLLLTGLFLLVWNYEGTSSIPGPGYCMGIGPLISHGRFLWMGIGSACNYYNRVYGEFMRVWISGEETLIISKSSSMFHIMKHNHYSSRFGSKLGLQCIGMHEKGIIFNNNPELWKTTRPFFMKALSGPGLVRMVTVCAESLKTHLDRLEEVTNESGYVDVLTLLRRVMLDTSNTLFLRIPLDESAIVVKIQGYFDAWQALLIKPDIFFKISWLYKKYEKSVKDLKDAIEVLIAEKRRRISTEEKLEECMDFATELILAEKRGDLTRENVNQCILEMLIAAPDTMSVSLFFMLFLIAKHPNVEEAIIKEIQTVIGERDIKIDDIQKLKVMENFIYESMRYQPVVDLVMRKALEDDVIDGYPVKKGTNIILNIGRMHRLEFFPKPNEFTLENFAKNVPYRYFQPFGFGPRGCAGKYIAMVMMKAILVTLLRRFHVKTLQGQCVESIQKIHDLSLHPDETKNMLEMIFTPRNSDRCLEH

[10] = qHTS assay to identify aromatase inhibitors - cell viability counter screen (AID 743084);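 also: cells stimulated with testosterone during compound exposure; nearly all actives have a fitted effect of over 55% in size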

Row | SMILES | Potency [1] | Potency [2] | Potency [3] | Potency [4] | Potency [5] | Potency [6] | Potency [7] | Potency [8] | Potency [9] | Potency [10]
1 | C[C@]12C/C(=C/O)C(=O)C[C@@H]1CC[C@@H]1[C@@H]2CC[C@@]2(C)[C@H]1CC[C@]2(C)O | 29.8 µM (active) and 55 µM (active) | inactive | inactive | inactive | 674 nM [inconclusive] (active) and 783 nM [inconclusive] (active) | 211 nM (active) and 97.8 nM (active) | inactive | inactive | inactive | inactive
2 | BrCC(Br)(Br)Br | inactive | inactive | inactive | inactive | inactive | inactive | 35.6 µM (active) | inactive | inactive | inactive
3 | ClSC(Cl)(Cl)Cl | inactive | inactive | inactive | inactive | inactive | inactive | inactive | inactive | inactive | inactive
4 | C=CCOC(=O)c1ccccc1N | inactive | inactive | inactive | inactive | inactive | inactive | inactive | inactive | inactive | inactive
5 | ClC1(Cl)C2(Cl)C3(Cl)C4(Cl)C(Cl)(Cl)C5(Cl)C3(Cl)C1(Cl)C5(Cl)C24Cl (stereo not given) | inactive | inactive | inactive | inactive | inactive | inactive | inactive | inactive | inactive | inactive
6 | CC(Cl)CCl (stereo not given) | inactive | inactive | inactive | inactive | inactive | inactive | inactive | inactive | inactive | inactive
7 | CN/C(=N\[N+](=O)[O-])NCc1cnc(Cl)s1 | inactive | inactive | inactive | inactive | inactive | inactive | inactive | inactive | inactive | inactive
8 | CC1CN1 (stereo not given) | inactive | inactive | inactive | inactive | inactive | inactive | inactive | inactive | inactive | inactive
9 | OCC(Br)CBr (stereo not given) | inactive | inactive | inactive | inactive | inactive | inactive | inactive | inactive | inactive | inactive
10 | CCC1(CC)C(=O)N=C(O)NC1=O | inactive | inactive | inactive | inactive | inactive | inactive | inactive | inactive | inactive | inactive
